We go through 19 compounds from ChEMBL document CHEMBL1961873, “Compounds: GSK PKIS; Assays: Nanosyn kinase panel” (2012).

For experiment [1], the target named is T1, Aurora kinase A (Homo sapiens) (UniProt O14965).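 Note: values are mean percent inhibition.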
T1 sequence (whole entry): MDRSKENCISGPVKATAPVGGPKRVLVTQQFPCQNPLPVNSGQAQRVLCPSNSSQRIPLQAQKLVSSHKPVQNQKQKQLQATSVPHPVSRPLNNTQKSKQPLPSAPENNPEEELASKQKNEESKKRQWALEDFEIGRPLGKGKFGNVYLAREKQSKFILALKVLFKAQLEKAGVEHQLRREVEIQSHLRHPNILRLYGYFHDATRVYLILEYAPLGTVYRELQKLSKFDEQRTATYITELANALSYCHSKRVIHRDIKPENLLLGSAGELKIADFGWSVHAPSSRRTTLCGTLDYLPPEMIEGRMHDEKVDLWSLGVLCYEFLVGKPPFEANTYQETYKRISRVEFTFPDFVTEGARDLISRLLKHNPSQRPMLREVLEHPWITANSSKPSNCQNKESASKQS
The following applies: at 1 µM.

Experiment [2] concerns the target Aurora kinase B (Homo sapiens) (UniProt Q96GD4). The following applies: at 0.1 µM.
Experiment [3] has the same target. The following applies: at 1 µM.
Experiment [4] addresses T2, Aurora kinase C (Homo sapiens) (UniProt Q9UQB9).
T2 sequence (whole entry): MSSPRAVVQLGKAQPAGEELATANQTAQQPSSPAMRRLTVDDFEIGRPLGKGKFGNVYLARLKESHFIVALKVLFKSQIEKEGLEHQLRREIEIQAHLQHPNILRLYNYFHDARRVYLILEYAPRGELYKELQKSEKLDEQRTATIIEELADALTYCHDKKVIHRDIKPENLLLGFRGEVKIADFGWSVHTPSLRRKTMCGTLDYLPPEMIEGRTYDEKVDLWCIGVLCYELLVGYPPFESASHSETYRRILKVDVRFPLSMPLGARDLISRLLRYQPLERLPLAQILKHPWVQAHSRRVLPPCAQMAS
To be noted: at 0.1 µM.

For experiment [5], the target named is T2, Aurora kinase C (Homo sapiens). The following applies: at 1 µM.
In experiment [6] the target is Serine/threonine-protein kinase 10 (Homo sapiens) (UniProt O94804). To be noted: at 0.1 µM.
Serine/threonine-protein kinase 10 (Homo sapiens), sequence (O94804 whole entry, looked up): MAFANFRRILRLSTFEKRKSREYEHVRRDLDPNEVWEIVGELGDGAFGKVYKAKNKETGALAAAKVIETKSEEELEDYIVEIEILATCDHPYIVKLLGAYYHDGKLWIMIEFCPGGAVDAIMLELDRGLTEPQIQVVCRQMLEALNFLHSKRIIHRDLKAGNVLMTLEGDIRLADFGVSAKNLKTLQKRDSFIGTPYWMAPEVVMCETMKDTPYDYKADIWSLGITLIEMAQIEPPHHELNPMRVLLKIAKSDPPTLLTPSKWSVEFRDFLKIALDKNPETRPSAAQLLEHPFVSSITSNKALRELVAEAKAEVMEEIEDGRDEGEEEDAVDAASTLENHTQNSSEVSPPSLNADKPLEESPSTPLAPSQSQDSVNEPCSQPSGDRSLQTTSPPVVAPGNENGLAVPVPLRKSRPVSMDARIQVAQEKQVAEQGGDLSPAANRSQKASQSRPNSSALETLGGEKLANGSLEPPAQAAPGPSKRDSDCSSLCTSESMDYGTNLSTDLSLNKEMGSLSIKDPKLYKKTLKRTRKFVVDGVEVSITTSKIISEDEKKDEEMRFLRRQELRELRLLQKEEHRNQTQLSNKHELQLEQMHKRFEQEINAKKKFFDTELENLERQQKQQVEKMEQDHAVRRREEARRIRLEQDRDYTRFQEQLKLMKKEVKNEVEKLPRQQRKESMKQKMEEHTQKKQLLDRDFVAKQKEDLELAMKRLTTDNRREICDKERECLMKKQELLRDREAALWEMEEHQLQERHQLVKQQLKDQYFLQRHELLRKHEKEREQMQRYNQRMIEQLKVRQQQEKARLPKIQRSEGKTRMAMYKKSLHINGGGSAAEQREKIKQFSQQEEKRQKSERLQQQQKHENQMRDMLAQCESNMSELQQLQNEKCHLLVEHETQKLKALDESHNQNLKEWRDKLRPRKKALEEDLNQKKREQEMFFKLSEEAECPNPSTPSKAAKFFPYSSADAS
Experiment [7] shares this target. The following applies: at 1 µM.
Experiment [8] has as its target T3, Mitogen-activated protein kinase kinase kinase kinase 2 (Homo sapiens) (UniProt Q12851).
T3 sequence (whole entry): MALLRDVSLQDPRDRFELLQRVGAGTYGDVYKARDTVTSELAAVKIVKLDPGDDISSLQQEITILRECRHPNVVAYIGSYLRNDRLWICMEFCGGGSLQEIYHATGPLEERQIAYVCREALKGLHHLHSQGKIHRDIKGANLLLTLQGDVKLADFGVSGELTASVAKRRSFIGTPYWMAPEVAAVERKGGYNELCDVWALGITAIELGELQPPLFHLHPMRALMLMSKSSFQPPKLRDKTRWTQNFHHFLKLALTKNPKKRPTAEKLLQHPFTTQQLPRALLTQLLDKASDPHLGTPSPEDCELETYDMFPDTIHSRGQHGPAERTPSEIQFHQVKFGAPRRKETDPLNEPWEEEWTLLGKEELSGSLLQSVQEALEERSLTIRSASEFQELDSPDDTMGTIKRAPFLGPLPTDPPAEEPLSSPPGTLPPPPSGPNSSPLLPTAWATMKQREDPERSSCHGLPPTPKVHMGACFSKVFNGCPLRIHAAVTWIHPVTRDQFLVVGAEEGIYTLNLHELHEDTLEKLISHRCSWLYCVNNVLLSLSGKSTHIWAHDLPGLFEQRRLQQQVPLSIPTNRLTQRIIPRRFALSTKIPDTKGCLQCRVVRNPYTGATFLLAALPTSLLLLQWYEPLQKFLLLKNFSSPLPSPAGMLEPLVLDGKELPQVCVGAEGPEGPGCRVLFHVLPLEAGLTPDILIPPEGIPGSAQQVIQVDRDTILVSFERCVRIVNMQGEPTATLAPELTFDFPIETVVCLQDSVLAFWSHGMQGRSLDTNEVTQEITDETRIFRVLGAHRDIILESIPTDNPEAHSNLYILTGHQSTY
To be noted: at 0.1 µM.

Experiment [9] deals with T3, Mitogen-activated protein kinase kinase kinase kinase 2 (Homo sapiens). To be noted: at 1 µM.
The target of experiment [10] is Mitogen-activated protein kinase kinase kinase kinase 4 (Homo sapiens) (UniProt O95819). The following applies: at 0.1 µM.
Mitogen-activated protein kinase kinase kinase kinase 4 (Homo sapiens), sequence (O95819 2-1239 limits assumed): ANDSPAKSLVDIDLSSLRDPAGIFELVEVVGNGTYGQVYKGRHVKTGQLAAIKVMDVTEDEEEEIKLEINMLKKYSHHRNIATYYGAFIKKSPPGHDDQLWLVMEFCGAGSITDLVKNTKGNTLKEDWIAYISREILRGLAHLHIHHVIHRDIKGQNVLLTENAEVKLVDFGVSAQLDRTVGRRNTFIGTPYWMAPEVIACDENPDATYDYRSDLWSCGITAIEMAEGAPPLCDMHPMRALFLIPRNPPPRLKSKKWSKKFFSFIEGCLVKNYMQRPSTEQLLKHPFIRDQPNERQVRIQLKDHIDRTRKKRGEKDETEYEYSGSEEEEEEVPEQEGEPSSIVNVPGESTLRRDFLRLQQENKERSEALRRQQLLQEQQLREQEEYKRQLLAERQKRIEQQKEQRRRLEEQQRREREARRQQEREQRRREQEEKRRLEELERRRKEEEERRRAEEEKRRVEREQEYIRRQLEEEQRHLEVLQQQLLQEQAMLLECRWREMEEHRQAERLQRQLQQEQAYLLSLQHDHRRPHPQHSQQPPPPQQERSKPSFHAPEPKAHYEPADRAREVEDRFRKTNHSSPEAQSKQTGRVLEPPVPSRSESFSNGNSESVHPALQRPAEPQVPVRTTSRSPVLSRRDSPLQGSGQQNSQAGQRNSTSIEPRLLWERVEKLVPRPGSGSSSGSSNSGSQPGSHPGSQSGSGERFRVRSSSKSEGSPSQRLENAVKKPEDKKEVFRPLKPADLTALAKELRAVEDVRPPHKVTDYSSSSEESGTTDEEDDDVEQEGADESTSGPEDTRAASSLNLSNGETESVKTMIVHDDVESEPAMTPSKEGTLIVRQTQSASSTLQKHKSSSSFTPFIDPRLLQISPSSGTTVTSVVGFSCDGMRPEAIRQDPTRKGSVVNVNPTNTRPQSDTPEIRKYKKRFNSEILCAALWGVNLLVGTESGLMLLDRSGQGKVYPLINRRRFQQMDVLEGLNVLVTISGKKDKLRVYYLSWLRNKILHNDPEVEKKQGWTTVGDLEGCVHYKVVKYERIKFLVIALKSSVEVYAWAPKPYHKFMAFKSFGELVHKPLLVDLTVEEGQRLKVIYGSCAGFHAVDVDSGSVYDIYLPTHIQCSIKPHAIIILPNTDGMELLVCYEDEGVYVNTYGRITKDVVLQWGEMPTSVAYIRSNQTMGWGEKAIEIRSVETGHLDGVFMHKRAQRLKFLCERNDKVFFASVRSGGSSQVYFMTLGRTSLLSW

Aurora kinase B (Homo sapiens), sequence (Q96GD4 whole entry): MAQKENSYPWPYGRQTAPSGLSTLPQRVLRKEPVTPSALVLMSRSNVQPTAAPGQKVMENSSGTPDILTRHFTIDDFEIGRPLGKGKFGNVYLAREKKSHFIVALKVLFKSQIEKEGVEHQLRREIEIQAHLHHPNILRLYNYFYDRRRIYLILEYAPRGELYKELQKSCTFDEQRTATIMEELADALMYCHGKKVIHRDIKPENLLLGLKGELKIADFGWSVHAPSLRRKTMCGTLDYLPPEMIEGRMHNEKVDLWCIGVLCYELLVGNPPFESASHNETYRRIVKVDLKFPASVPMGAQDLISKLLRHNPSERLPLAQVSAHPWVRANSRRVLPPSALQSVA

One may read the inhibition as the change of the read-out against control, counted positive when it falls. As to `NCc1ccc(-n2c(-c3nonc3N)nc3cnccc32)cc1`, the inhibition in experiment [1] came out at 8.79%; in [2] it was 3.64%; in experiment [3], 12.4%; in [4], 3.83%; in experiment [5], 18.8%; in experiment [6], 8.16%. In addition, the inhibition in [7] was 24.2%; in experiment [8] it was 3.62%; in [9], 18.2%; in experiment [10], 10.1%.
`c1ccc(Oc2ccc(Nc3ncc(-c4ccccc4)o3)cc2)cc1`: the inhibition was 10.2% in [1]; 2.17% in experiment [2]; 7.16% in experiment [3]; 0.67% in experiment [4]; -1.26% in [5]; 0.49% in experiment [6]. The inhibition worked out at 2.71% in [7], 1.08% in experiment [8], 1.62% in experiment [9] and 3.28% in experiment [10].
For the compound `CCS(=O)(=O)c1ccc(OC)c(Nc2ncc(-c3ccccc3Cl)o2)c1`, the inhibition was 10.9% in experiment [1]; -1.57% in experiment [2]; 5.12% in experiment [3]; 1.38% in experiment [4]; -2.79% in [5]; 2.59% in experiment [6]. The inhibition in [7] amounted to 6.5%; in experiment [8], 0.68%; in [9] it was 5.1%; in [10], 4.85%.
In the case of `O=C(Nc1n[nH]c2cc(-c3ccccc3)ccc12)C1CC1`, the inhibition in experiment [1] was 13.2%; in experiment [2], 4.05%; in experiment [3], 3.92%; in experiment [4], 0.96%; in [5], 9.67%; in experiment [6], 4.04%. In addition, the inhibition in [7] was 19.9%; in experiment [8] it was 1.56%; in [9] it was 4.2%; in [10], 33.6%.
Consider `COc1ccc2ncn(-c3cc(O[C@H](C)c4ccccc4Cl)c(C(N)=O)s3)c2c1`, for which the inhibition in experiment [1] is 0.29%; in experiment [2], -0.75%; in [3], 1.24%; in experiment [4] it was -3.77%; in experiment [5], 1.77%; in experiment [6], 20.3%. Besides, the inhibition in [7] was determined as 59.1%; in [8], 1.91%; in experiment [9], 11%; in experiment [10] it was 4.38%.
As to `CN(C)CCOc1ccc(-c2cc(-c3ccc4c(c3)CCC4=NO)c(-c3ccncc3)o2)cc1`, the inhibition in [1] is 0.04%; in experiment [2], -1.06%; in experiment [3] it was 1.93%; in [4], 0.74%; in [5], 7.21%; in [6] it was 16.8%. Also, the inhibition came out at 62.6% in experiment [7], 2.2% in experiment [8], 5.27% in [9] and 0.91% in experiment [10].
Turning to `Fc1ccc(-c2c(-c3ccncc3)nc3n2CCS3)cc1`, the inhibition in experiment [1] is 2.75%; in experiment [2] it was -0.21%; in [3] it was 1.83%; in [4] it was -4.05%; in [5], -8.58%; in experiment [6] it was -1.08%. In addition, the inhibition is 7.95% in [7], 1.02% in experiment [8], 3.03% in [9] and 4.23% in [10].
Regarding `Cc1ccc(C(=O)NC2CCC2)cc1-c1ccc(C(=O)NCC2CC2)cc1`, the inhibition in experiment [1] turned out to be 7.83%; in experiment [2], 0.48%; in experiment [3], 5.72%; in experiment [4], 0.47%; in experiment [5], 7.37%; in [6], 2.19%. Further, the inhibition in experiment [7] was 6.8%; in experiment [8], 0.91%; in experiment [9], 0.04%; in experiment [10], 3.19%.
For `O=C(Nc1n[nH]c2nc(-c3ccc(O)cc3)c(Br)cc12)C1CC1`, the inhibition stood at 37.7% in [1]; 4.29% in experiment [2]; 12.7% in experiment [3]; 2.12% in [4]; 8.73% in experiment [5]; 16.2% in experiment [6]. Further, the inhibition in experiment [7] came out at 61.3%; in experiment [8], 7%; in experiment [9], 34.4%; in experiment [10], 32.2%.
Regarding `c1ccc(-c2n[nH]cc2-c2ccnc(-c3ccc(OCCN4CCOCC4)cc3)c2)nc1`, the inhibition was 7.41% in [1]; 7.03% in experiment [2]; 11.9% in experiment [3]; 5.43% in [4]; 18.2% in experiment [5]; 3.53% in [6]. The inhibition in experiment [7] is 6.24%; in experiment [8], 6.4%; in experiment [9] it was 7.48%; in experiment [10], 28.6%.
With `CN1CCN(CCCNc2nc3ccc(Oc4ccc(NC(=O)Nc5cc(C(F)(F)F)ccc5F)cc4)cc3[nH]2)CC1`, the inhibition in [1] was -0.34%; in [2], -0.75%; in [3] it was 4.51%; in [4], -5.06%; in [5], 23.7%; in experiment [6], 15.9%. Further, the inhibition was 53% in experiment [7], 3.12% in experiment [8], 8.26% in experiment [9] and 2.15% in [10].
Turning to `NS(=O)(=O)c1ccc(N/N=C2\C(=O)Nc3ccc(C(=O)NCCCn4ccnc4)cc32)cc1`, the inhibition in experiment [1] amounted to 49.9%; in experiment [2], 1.38%; in experiment [3], 17.8%; in experiment [4], 3.31%; in experiment [5], 23.2%; in experiment [6] it was 6.25%. For the same compound, the inhibition in experiment [7] was 12.2%; in experiment [8] it was 3.32%; in experiment [9] it was 8.35%; in experiment [10] it was 10.8%.
Regarding `O=C(Nc1n[nH]c2nc(-c3ccco3)ccc12)C1CC1`, the inhibition in [1] was found to be 11.4%; in experiment [2] it was 1.7%; in [3], 8.39%; in experiment [4], 1.88%; in experiment [5], 7.39%; in [6] it was 4.1%. Also, the inhibition in experiment [7] came to 9.62%; in experiment [8], 0.49%; in experiment [9], 4.84%; in [10] it was 4.17%.
For the compound `CNC(=O)c1cncc(/C=C/c2c(C)cccc2C)c1`, the inhibition in experiment [1] was -0.78%; in experiment [2] it was -3.36%; in experiment [3] it was -3.06%; in experiment [4], -3.26%; in [5] it was -9.54%; in experiment [6] it was 1.24%. For the same compound, the inhibition stood at 10.3% in [7], 0.91% in [8], 4.59% in experiment [9] and 4.81% in experiment [10].
For the compound `C/C(Nc1ccc(S(N)(=O)=O)cc1)=C1/C(=O)Nc2ccccc21`, the inhibition in experiment [1] came out at 37.8%; in experiment [2], 8.07%; in experiment [3], 48%; in experiment [4], 7.34%; in [5], 85.7%; in experiment [6], 0.97%. Besides, the inhibition in experiment [7] came to 9.28%; in experiment [8], 1.58%; in experiment [9], 17.7%; in [10], 44.9%.
As to `CCc1nccc2c1nc(-c1nonc1N)n2CC`, the inhibition is 11.2% in [1]; 1.28% in experiment [2]; 5.03% in [3]; 0.67% in [4]; 5.21% in experiment [5]; -0.01% in experiment [6]. Also, the inhibition in [7] was found to be 3.09%; in experiment [8], 2.12%; in experiment [9], 2.26%; in [10], 2.56%.
Turning to `O=C1Nc2ccc(I)cc2C1=Cc1cc(Br)c(O)c(Br)c1`, the inhibition came to 9.69% in experiment [1]; 1.83% in experiment [2]; 3.08% in experiment [3]; 0.09% in [4]; 4.11% in experiment [5]; 4.81% in [6]. Further, the inhibition was determined as 7.92% in [7], 0.93% in experiment [8], 3.6% in experiment [9] and 31.7% in experiment [10].
With `CCN(CC)Cc1ccc(Nc2nccc(-c3cnn4ncccc34)n2)cc1`, the inhibition turned out to be 34.3% in [1]; 27.5% in experiment [2]; 63.7% in experiment [3]; 38% in experiment [4]; 84.6% in [5]; 7.37% in experiment [6]. Moreover, the inhibition came to 18% in experiment [7], 3.21% in experiment [8], 21.2% in [9] and 5.41% in experiment [10].
Take `NC(=O)Cc1ccccc1Oc1nccc(-c2c(-c3ccc(F)cc3)ncn2C2CCNCC2)n1`: the inhibition in experiment [1] is 0.49%; in [2], 2.8%; in experiment [3], 1.02%; in experiment [4], -0.43%; in [5] it was 8.16%; in experiment [6], 3.78%. The inhibition in experiment [7] worked out at 5.45%; in experiment [8] it was 0.65%; in experiment [9], 3.36%; in experiment [10] it was 5.19%.
